The record followed here is the supplement of paper PMC4962491.

The experiment deals with FaDu. Nature of the experiment: mitochondrial oxygen consumption rate normalised to cell number, Z score vs plate DMSO wells; higher = higher oxygen consumption (negative = OCR reduction). The following applies: treatment time 24 h, assay medium: 5 mM glucose, 5 mM pyruvate, 4 mM glutamine. As for the experimental part:
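Secondary screen: FaDu cells were incubated 24 h with the top 130 primary hits at 0.08, 0.4, 2 or 10 uM. Mitochondrial-specific OCR (basal minus antimycin A) was measured on a Seahorse XF96 in medium with 5 mM glucose, 5 mM pyruvate and 4 mM glutamine and normalised to Hoechst cell number. OCR score = (OCR - mean of plate DMSO wells) / SD of plate DMSO wells. Three repeats.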

± gives the standard deviation of the averaged measurements.
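Further: compound exposure in DMEM (4 mM L-glutamine, 5 mM glucose), antimycin A injected at 2 µM after the basal reading and its residual OCR subtracted from basal.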

With `COc1ccc(Cc2nccc3cc(OC)c(OC)cc23)cc1OC`, the “mitochondrial oxygen consumption rate normalised” value runs as follows: (0.08 µM) 0.452 ± 1; (0.4 µM) 1.06 ± 1.4; (2 µM) 0.739 ± 0.59; (10 µM) -0.208 ± 3.2.
For the molecule `CCN1C[C@]2(COC)[C@H](O)C[C@H](OC)[C@@]34[C@@H]5C[C@@]6(O)[C@H](OC(=O)c7ccccc7)[C@@H]5[C@@](OC(C)=O)([C@@H]([C@H](OC)[C@H]23)[C@@H]14)[C@@H](O)[C@@H]6OC`, the “mitochondrial oxygen consumption rate normalised” value was -1.27 ± 0.64 (0.08 µM), 0.916 ± 0.68 (0.4 µM), -0.205 ± 0.67 (2 µM) and -1.19 ± 2.6 (10 µM).
Consider `CC[C@H]1CN2CCc3cc(OC)c(OC)cc3[C@@H]2C[C@@H]1C[C@H]1NCCc2cc(OC)c(OC)cc21`, for which the “mitochondrial oxygen consumption rate normalised” value runs as follows: (0.08 µM) -2.43 ± 0.17; (0.4 µM) -3.08 ± 0.73; (2 µM) -9.68 ± 0.42; (10 µM) -11.8 ± 0.41.
Consider `COc1cc([C@@H]2c3cc4c(cc3[C@H](O)[C@H]3COC(=O)[C@H]23)OCO4)cc(OC)c1OC`, for which the “mitochondrial oxygen consumption rate normalised” value was -0.539 ± 1.6 (0.08 µM), -0.043 ± 0.98 (0.4 µM), 0.427 ± 0.56 (2 µM) and -0.617 ± 1.2 (10 µM).
Turning to `CC(=O)Oc1ccc(Cl)c2cccnc12`, the “mitochondrial oxygen consumption rate normalised” value by setting is: (0.08 µM) 1.68 ± 0.74; (0.4 µM) 1.4 ± 1.5; (2 µM) 1.41 ± 0.58; (10 µM) -4.99 ± 1.8.
As to `C=C1C[C@@H]2[C@H](CC[C@]3(C)C(=O)CC[C@@H]23)[C@@]2(C)C=CC(=O)C=C12`, the “mitochondrial oxygen consumption rate normalised” value was -0.364 ± 0.53 (0.08 µM), 1.24 ± 0.73 (0.4 µM), -0.149 ± 1 (2 µM) and 0.548 ± 0.94 (10 µM).
As to `CCCCCCCCCCCCCCCC[n+]1ccccc1`, the “mitochondrial oxygen consumption rate normalised” value (0.08 µM) is -1.4 ± 1.2, the “mitochondrial oxygen consumption rate normalised” value (0.4 µM) is -7.98 ± 1.3 and the “mitochondrial oxygen consumption rate normalised” value (2 µM) is -12.98 ± 0.12.
As to `S=C=NCc1ccccc1`, the “mitochondrial oxygen consumption rate normalised” value runs as follows: (0.08 µM) 0.549 ± 1.3; (0.4 µM) 1.06 ± 1.3; (2 µM) 0.157 ± 2.2.
Consider `CC(=O)O[C@H]1C[C@H](O[C@H]2[C@@H](O)C[C@H](O[C@H]3[C@@H](O)C[C@H](O[C@H]4CC[C@@]5(C)[C@H](CC[C@@H]6[C@@H]5C[C@@H](O)[C@]5(C)[C@@H](C7=CC(=O)OC7)CC[C@]65O)C4)O[C@@H]3C)O[C@@H]2C)O[C@H](C)[C@H]1O[C@@H]1O[C@H](CO)[C@@H](O)[C@H](O)[C@H]1O`, for which the “mitochondrial oxygen consumption rate normalised” value (0.08 µM) is -0.88 ± 0.81 and the “mitochondrial oxygen consumption rate normalised” value (0.4 µM) was -3.22 ± 1.3.
For the molecule `CC(C)[N+](C)(CCC(C(N)=O)(c1ccccc1)c1ccccc1)C(C)C`, the “mitochondrial oxygen consumption rate normalised” value is -0.746 ± 1.7 (0.08 µM), 0.934 ± 0.43 (0.4 µM), 0.355 ± 1.3 (2 µM) and -0.361 ± 2 (10 µM).
Take `O=c1[nH]c2ccccc2n1C1CCN(CCCC(c2ccc(F)cc2)c2ccc(F)cc2)CC1`: the “mitochondrial oxygen consumption rate normalised” value reads like this: (0.08 µM) 0.0686 ± 1.5; (0.4 µM) 0.719 ± 0.8; (2 µM) -0.247 ± 1; (10 µM) -2.41 ± 0.47.
